Measured values published in PubChem BioAssay (NCI).
Values joined by “and” are separate entries in the source; they are usually repeats but may differ in a detail not shown here. Equal values may be shown once. About 79,000 compounds went through this panel and 15% of them were active in at least one assay; those are over-represented in the sample as a whole. Some compounds were tested as several samples or in several runs, with calls that do not always agree. Active and inactive are the calls of the source. Rule as the data show it: active = growth inhibition above about 70%; inactive = the rest.

Experiment: NCI Yeast Anticancer Drug Screen. Data for the bub3 strain (AID 167)
Conditions: S. cerevisiae bub3 mutant strain, at 33.0 µM, stronger effect = higher value
Method in brief: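 Steps: expose the mutant yeast strain to compound; grow alongside vehicle-treated cultures; measure growth; express inhibition against the vehicle cultures.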

| Structure (SMILES) | growth inhibition |
| --- | --- |
| COc1ccc(/C=C2\CCc3ccccc3C2=O)cc1OC | 76% (active) |
| O=Cc1ccccc1B(O)O | 98% (active) |
| CC(=O)CC[N+](C)(C)C | 13% (inactive) |
| O=C(O)[C@H]1[C@@H](C2CCCCC2)O[C@@H](C2CCCCC2)O[C@H]1C(F)(F)F | -2% (inactive) |
| CN(NC(=O)/C(=C/C=C/c1ccccc1)NC(=O)c1ccccc1)C1=C(Cl)C(=O)[N+](c2ccccc2)=CC1 | 53% (inactive) |
| CCCCOc1ccc(Nc2c3ccccc3nc3ccccc23)cc1 | 99% (active) |
| N#C/C(=C1C=C/C(=N\O)C(Cl)=C\1)c1ccccc1 | 14% (inactive) |
| COc1ccc(C(=O)OCCc2ccccc2)cc1 | 34% (inactive) |
| Cc1c2ccncc2c(C)c2c1oc1ccccc12 | 88% (active) |
| CCCC#CCOC(=O)c1cc([N+](=O)[O-])cc([N+](=O)[O-])c1 | 98% (active) |
| Nc1nc(Nc2ccccc2)nc(Nc2ccccc2)n1 | 5% (inactive) |
| COc1ccc(/C=C2\S/C(=N/Nc3nc(-c4ccccc4)cs3)NC2=O)cc1OC | 97% (active) |
| CC(O)CN1C(=O)c2cccc3cc([N+](=O)[O-])cc(c23)C1=O (centres undefined) | -21% (inactive) |
| Cn1c(COc2ccc(/C=N/NC(=O)CCC(=O)N/N=C/c3ccc(OCc4c[n+]5ccccc5n4C)cc3)cc2)c[n+]2ccccc12 | -1% (inactive) |
| COC1=C(N=[N+]=[N-])C(=O)c2ncccc2C1=O | 72% (active) |
| CCN(CC)c1ccc(N=Nc2cc(S(=O)(=O)O)ccc2O)c(O)c1 | 11% (inactive) |
| O=C1C(C(O)(C(F)(F)F)C(F)(F)F)CCC1C(O)(C(F)(F)F)C(F)(F)F (centres undefined) | 11% (inactive) |
| CN(C)CCNC(=O)c1cccc2nc3c(ccc4ccccc43)nc12 | 24% (inactive) |
| O=S(=O)(CCC[C@H]1[C@@H](CCOCc2ccccc2)C2CCCN1O2)c1ccccc1 (some centres undefined) | 6% (inactive) |
| CCC(C)/C(C)=N/NC(N)=O (centres undefined) | -3% (inactive) |
| Nc1c([N+](=O)[O-])cc2c3c(cccc13)CC2 | 10% (inactive) |
| CC1=Cc2ccc(C)cc2C(=O)C1=O | 44% (inactive) |
| C=Cc1c(C)c(O)cc2c1-c1ccc(O)c(C)c1CC2 | 98% (active) |
| NCC(O)CSCc1ccc(Cl)cc1 (centres undefined) | 20% (inactive) |
| C[n+]1c(-c2ccc(NC(=O)c3ccc(C(=O)Nc4ccc(-c5cn6ccccc6[n+]5C)cc4)cc3)cc2)cn2ccccc21 | 83% (active) |
| CNC(=O)OCc1c(COC(=O)NC)c(C)n(-c2ccc(Cl)c(Cl)c2)c1C | 97% (active) |
| [O-]c1c2cc(-[n+]3c(-c4ccccc4)cc(-c4ccccc4)cc3-c3ccccc3)cc1COCCOCCOCCOCCOC2 | -8% (inactive) |
| C[Si](C)(C)Cc1ccccc1C(=O)O | 6% (inactive) |

Same assay, conditions: S. cerevisiae bub3 mutant strain, at 50.0 µM (retest, dose inferred, filed as 5.0), stronger effect = higher value

| Structure (SMILES) | growth inhibition |
| --- | --- |
| COc1ccc(/C=C2\CCc3ccccc3C2=O)cc1OC | 95% (active) |
| CC(C)c1ccc(O)c(=O)cc1 | 48% (inactive) and 56% (inactive) and -2% (inactive) |
| O=Cc1ccccc1B(O)O | 95% (active) |
| OCC(O)C(O)C(O)C(O)c1nc2ccccc2[nH]1 (centres undefined) | 12% (inactive) and -1% (inactive) |
| CC(=O)CC[N+](C)(C)C | 14% (inactive) |
| O=C(O)[C@H]1[C@@H](C2CCCCC2)O[C@@H](C2CCCCC2)O[C@H]1C(F)(F)F | 5% (inactive) |
| CN(NC(=O)/C(=C/C=C/c1ccccc1)NC(=O)c1ccccc1)C1=C(Cl)C(=O)[N+](c2ccccc2)=CC1 | 72% (active) |
| CCCCOc1ccc(Nc2c3ccccc3nc3ccccc23)cc1 | 98% (active) |
| N#C/C(=C1C=C/C(=N\O)C(Cl)=C\1)c1ccccc1 | 71% (active) |
| COc1cccc2c1C(=O)c1c(O)c3c(c(O)c1C2=O)CC(O)(C(=O)CO)CC3OC1CC(N)C(O)C(C)O1 (centres undefined) | 13% (inactive) and 16% (inactive) and 76% (active) |
| COc1ccc(C(=O)OCCc2ccccc2)cc1 | 79% (active) |
| Cc1c2ccncc2c(C)c2c1oc1ccccc12 | 94% (active) |
| CCCC#CCOC(=O)c1cc([N+](=O)[O-])cc([N+](=O)[O-])c1 | 99% (active) |
| Nc1nc(Nc2ccccc2)nc(Nc2ccccc2)n1 | 32% (inactive) |
| COc1ccc(/C=C2\S/C(=N/Nc3nc(-c4ccccc4)cs3)NC2=O)cc1OC | 98% (active) |
| CCCCCCCCCCCC[N+](C)(C)Cc1ccccc1 (tested in a mixture with another compound) | 100% (active) and 99% (active) |
| CC(O)CN1C(=O)c2cccc3cc([N+](=O)[O-])cc(c23)C1=O (centres undefined) | 32% (inactive) |
| Cc1cc(SC#N)ccc1O | 94% (active) and 80% (active) |

| Structure (SMILES) | growth inhibition |
| --- | --- |
| Cn1c(COc2ccc(/C=N/NC(=O)CCC(=O)N/N=C/c3ccc(OCc4c[n+]5ccccc5n4C)cc3)cc2)c[n+]2ccccc12 | 33% (inactive) |
| COC1=C(N=[N+]=[N-])C(=O)c2ncccc2C1=O | 88% (active) |
| CCN(CC)c1ccc(N=Nc2cc(S(=O)(=O)O)ccc2O)c(O)c1 | 45% (inactive) |
| O=C1C(C(O)(C(F)(F)F)C(F)(F)F)CCC1C(O)(C(F)(F)F)C(F)(F)F (centres undefined) | 32% (inactive) |
| COc1nc(N)c(N=CC(OC(C)=O)C(OC(C)=O)C(COC(C)=O)OC(C)=O)c(=O)n1C (centres undefined) | -7% (inactive) and -8% (inactive) and -4% (inactive) |
| CN(C)CCNC(=O)c1cccc2nc3c(ccc4ccccc43)nc12 | 43% (inactive) |
| O=S(=O)(CCC[C@H]1[C@@H](CCOCc2ccccc2)C2CCCN1O2)c1ccccc1 (some centres undefined) | 10% (inactive) |
| CCC(C)/C(C)=N/NC(N)=O (centres undefined) | 43% (inactive) |
| Nc1c([N+](=O)[O-])cc2c3c(cccc13)CC2 | 17% (inactive) |
| CC1=Cc2ccc(C)cc2C(=O)C1=O | 99% (active) |
| C=Cc1c(C)c(O)cc2c1-c1ccc(O)c(C)c1CC2 | 97% (active) |
| NCC(O)CSCc1ccc(Cl)cc1 (centres undefined) | 64% (inactive) |
| C[n+]1c(-c2ccc(NC(=O)c3ccc(C(=O)Nc4ccc(-c5cn6ccccc6[n+]5C)cc4)cc3)cc2)cn2ccccc21 | 97% (active) |
| Nc1ccccc1SSc1ccccc1N | 99% (active) and 28% (inactive) |
| CCCCCCCCCCCC[N+](C)(C)C | 95% (active) and 98% (active) and 100% (active) |
| CNC(=O)OCc1c(COC(=O)NC)c(C)n(-c2ccc(Cl)c(Cl)c2)c1C | 9% (inactive) |
| [O-]c1c2cc(-[n+]3c(-c4ccccc4)cc(-c4ccccc4)cc3-c3ccccc3)cc1COCCOCCOCCOCCOC2 | 10% (inactive) |
| C[Si](C)(C)Cc1ccccc1C(=O)O | 17% (inactive) |
